40 molecules from PubChem BioAssay (NCATS) can be followed below.

Records with an inconclusive call do not appear. Active and inactive are the calls of the source. The call rests on the fitted dose curve; in most records, active means well fitted cell-killing curve with a large enough effect; inconclusive means small, poorly fitted or top-dose-only effect; inactive means flat fitted curve, though single readings scatter. Where a SMILES comes first, the peptide text is derived from it. Bridges are numbered along the chain shown (N, C = ends). [ ]: non-standard residue; d: D form. hArg = N=C(N)NCCCC[C@H](N)C(=O)O; Mpa = O=C(O)CCS

The assay can be described thus: qHTS of pediatric cancer cell lines to identify multiple opportunities for drug repurposing: Primary screen for control Hh wild type fibroblast cells (AID 1347106).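 Further: a drop in luminescence marks cytotoxicity and a rise apparent proliferation; nearly all actives have a fitted effect of over 55% in size.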 To be noted: Hh wild-type fibroblast viability, CellTiter-Glo luminescence, 48 h; series mostly up to 46 µM. The source says: Drug repurposing or repositioning has been offered as a strategy for drug development in oncology programs. This approach has special potential for childhood cancers and other rare or orphan diseases, where the expected return on new drug development has been a disincentive to pharmaceuticals.
In this project we exploit the poly-pharmacology of drugs to discover new indications via phenotypic screening of a panel of 19 well-characterized cell lines derived from solid tumors seen in children and adolescents. The goal is to identify approved drugs with previously unrecognized anticancer properties that has the potential to reveal new mechanisms and biological processes involved in carcinogenesis or drug resistance. We employed a titration-based paradigm (quantitative high-throughput screening or qHTS), where all compounds were tested at multiple concentrations for their effect on cell viability. Concentration-response curves (CRCs) were derived directly from the primary screen, and both potency and efficacy values were used to identify compounds with robust bioactivity profiles. We screened the NIH Chemical Genomics Center (NCGC) Pharmaceutical Collection (NPC) and Mechanism Interrogation Plate (MIPE) small molecule collections of approved and investigational compounds against these cell lines; and measured metabolically active cells after 48 hours of compound treatment as a proxy for cell viability.
Assay Submitter: Nathalia J. Martinez, National Center for Advancing Translational Sciences, National Institutes of Health, Rockville, MD, USA; email: natalia.martinez@nih.gov
[1] Shen, M et al. Quantitative high-throughput phenotypic screening of pediatric cancer cell lines identifies multiple opportunities for drug repurposing. Oncotarget 2017 Dec 19;9(4):4758-4772. PMID 29435139.
The cells were obtained from University of North Carolina (UNC), Pediatric Preclinical Testing Program (PPT), and Coriell Institute (CI).
qHTS cell viability assay:
Cells were assayed in growth media at a density of 500-1,000 cells/well. Five microliters of cells were dispensed into 1,536-well, white, solid-bottom, TC-treated plates (Greiner Bio One) using a multidrop dispenser and incubated at 37 degrees C, 5% CO2, under a humidified atmosphere for 5 hours. Twenty-three nanoliters of compounds and controls (neutral control DMSO or positive control bortezomib at final concentration of 2.3 µM) were subsequently transferred by Kalypsys pintool. For primary screens, the MIPE collection was tested at 11-point dilutions (final concentrations range from 0.78 nM to 46 µM) and the NPC collection at 8-point dilutions (final concentrations range from 0.59 nM to 46 µM). Compounds tested in follow-up screens were assayed at 11-point dilutions. Cells were incubated for 48 hours, followed by addition of 3 µL of CellTiter-Glo (Promega). After a 15 min incubation at room temperature, samples were analyzed for luminescence intensity using a ViewLux High-throughput CCD imager equipped with clear filters.
A general note: In qHTS, concentration-response curves come from the screen itself.
Take `O=C(O)c1ccccc1C(=O)Nc1ccc(S(=O)(=O)Nc2nccs2)cc1`: the call was inactive.

On to `NC(=O)[C@@H]1CSSCCC(=O)N[C@@H](CCCCN=C(N)N)C(=O)NCC(=O)N[C@@H](CC(=O)O)C(=O)N[C@@H](Cc2c[nH]c3ccccc23)C(=O)N2CCC[C@H]2C(=O)N1` ([Mpa][hArg]GDWPC-NH2; disulfide 1-7), for which the result was inactive.

As for `CCOc1ccc(C(=O)OCCN(CC)CC)cc1`, the molecule was classed as inactive.

Consider `O=C(CCBr)N1CCN(C(=O)CCBr)CC1`, for which the molecule was classed as inactive.

Take `CC(=O)OC[C@H]1O[C@@](COC(C)=O)(O[C@H]2O[C@H](COC(C)=O)[C@@H](OC(C)=O)[C@H](OC(C)=O)[C@H]2OC(C)=O)[C@@H](OC(C)=O)[C@@H]1OC(C)=O`: the outcome was inactive.

For the molecule `C[C@@H](N)C(=O)O`, the call was inactive.

Regarding `O=C1c2cccc(O)c2C(=O)c2c(O)cccc21`, the molecule was classed as inactive.

Take `CN1CCCN=C1COC(=O)C(O)(c1ccccc1)C1CCCCC1` (stereo not given): the outcome was inactive.

Regarding `C[C@H]1COc2c(C3(N)CC3)c(F)cc3c(=O)c(C(=O)O)cn1c23`, the molecule was classed as inactive.

Regarding `CCOC(=O)[C@H](CCc1ccccc1)N[C@@H](C)C(=O)N1Cc2cc(OC)c(OC)cc2C[C@H]1C(=O)O`, the result was inactive.

Consider `O=C(O)CNC(=O)c1ccccc1I`, for which the call was inactive.

For `CC(=O)Nc1ccc(C(=O)O)cc1`, the molecule was classed as inactive.

Turning to `Nc1ccc(C(=O)Oc2ccccc2)c(O)c1`, the molecule was classed as inactive.

In the case of `CCCCCCCCCCC(CO)CCCCCCCC` (stereo not given), the outcome was inactive.

With `CCCCCC(C)N` (stereo not given), the call was inactive.

With `CC(=O)NS(=O)(=O)c1ccc(N)cc1`, the result was inactive.

On to `COc1ccc(C(=O)N2CCN(CC(=O)N3CCOCC3)CC2)cc1`, for which the molecule was called inactive.

`COC(=O)c1cccnc1`: the call was inactive.

Regarding `C[n+]1ccccc1/C=N/O`, the outcome was inactive.

As for `OCc1ccc(Cl)cc1Cl`, the molecule was classed as inactive.

Turning to `CC1(C)[C@@H](OC(=O)CCC(=O)O)CC[C@]2(C)[C@H]3C(=O)C=C4[C@@H]5C[C@@](C)(C(=O)O)CC[C@]5(C)CC[C@@]4(C)[C@]3(C)CC[C@@H]12`, the result was inactive.

In the case of `COc1cc(C(=O)NCCCCCC(=O)O)cc(OC)c1OC`, the outcome was inactive.

Regarding `O=c1[nH]c(=O)c2ccccc2o1`, the outcome was inactive.

Regarding `C[C@@H](c1ncncc1F)C(O)(Cn1cncn1)c1ccc(F)cc1F` (stereo not given in full), the outcome was inactive.

With `CN1CCN(C(=O)C2CCCCC2)CC1`, the molecule was classed as inactive.

Turning to `COc1cc(O)cc(O)c1`, the molecule was classed as inactive.

Regarding `CCCNC(C)C(=O)Nc1c(C)csc1C(=O)OC` (stereo not given), the molecule was called inactive.

As to `CC[N+](C)(CC)CCOC(=O)C1c2ccccc2Oc2ccccc21`, the molecule was called inactive.

With `NNc1nnc(NN)c2ccccc12`, the outcome was inactive.

Consider `CC(C)(C)C(=O)OCOC(=O)[C@@H]1N2C(=O)[C@@H](NC(=O)[C@H](N)c3ccccc3)[C@H]2SC1(C)C`, for which the molecule was classed as inactive.

In the case of `CCCCCCCC(=O)OCC(COC(=O)CCCCCCC)OC(=O)CCCCCCC`, the outcome was inactive.

For `CC(C)NC[C@@H](O)COc1ccc(CC(N)=O)cc1`, the result was inactive.

For `Cc1ccccc1N=Nc1ccc(N=Nc2c(O)ccc3ccccc23)c(C)c1`, the molecule was called inactive.

Take `OCC(O)CS` (stereo not given): the molecule was called inactive.

Take `CC[C@H](C)[C@H](N)C(=O)O`: the molecule was called inactive.

`CC(=O)N[C@H]1[C@H]([C@H](O)[C@H](O)CO)OC(C(=O)O)=C[C@@H]1N=C(N)N`: the result was inactive.

Turning to `Cc1ccc(S(=O)(=O)NC(=O)NC2CCCCC2)cc1`, the molecule was classed as inactive.

Turning to `CN[C@@H]1[C@@H](O)[C@@H](O[C@@H]2[C@H](O)[C@H](O[C@H]3OC(CN)=CC[C@H]3N)[C@@H](N)C[C@H]2N)OCC1(C)O` (stereo not given in full), the molecule was called inactive.

Turning to `NCC1CCC(C(=O)Oc2ccc(CCC(=O)O)cc2)CC1` (stereo not given), the molecule was classed as inactive.

Turning to `COC(=O)c1ccccc1C(=O)c1ccc(OCCN2CCCCC2)cc1`, the result was inactive.
